The campaign covered roughly 16,000 compounds. About 4,000 (25%) were called active. Roughly 26% stayed inconclusive and do not appear here. Not all results are given here. Values without a mark were called inactive. Calls follow the shape of the dose curve; as a rule, active = well fitted curve in the direction sought with a large enough effect; inconclusive = small, poorly fitted or top-dose-only effect, or effect the other way; inactive = no such curve, though single readings can be large or run the other way.
% is scaled to controls: 0 for no effect and ±100 for the full control effect.

Chain of Cytochrome P450 2C9 (Homo sapiens) (P11712 whole entry, looked up): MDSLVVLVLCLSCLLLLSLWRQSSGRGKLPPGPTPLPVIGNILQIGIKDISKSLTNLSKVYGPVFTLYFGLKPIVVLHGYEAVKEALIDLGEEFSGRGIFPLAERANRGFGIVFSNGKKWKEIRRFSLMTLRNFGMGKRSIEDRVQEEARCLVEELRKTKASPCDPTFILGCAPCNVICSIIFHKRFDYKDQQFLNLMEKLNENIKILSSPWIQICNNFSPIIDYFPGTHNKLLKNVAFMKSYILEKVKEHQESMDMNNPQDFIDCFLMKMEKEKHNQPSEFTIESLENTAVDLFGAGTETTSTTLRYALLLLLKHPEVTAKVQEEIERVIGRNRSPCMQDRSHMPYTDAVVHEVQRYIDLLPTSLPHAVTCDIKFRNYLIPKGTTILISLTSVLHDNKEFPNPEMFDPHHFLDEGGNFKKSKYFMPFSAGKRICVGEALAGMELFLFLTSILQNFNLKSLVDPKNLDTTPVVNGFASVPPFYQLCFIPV

The assay addresses Cytochrome P450 2C9 (Homo sapiens) (UniProt P11712). Description: Cytochrome panel assay with activity outcomes. The note with it: recombinant CYP, pro-luciferin dealkylation, luminescence, p450-cyp2c9; series mostly up to 57.1 µM; activity, negative = inhibition: at the top concentration.
Broadly, the AC50 is the concentration giving half of the maximal activity seen. Turning to `CC1CCN(c2ccccc2NC(=S)NC(=O)c2cccs2)CC1`, the AC50 was 5.01 µM (active).

Take `Cn1c(N)nc2c(nc(OCc3ccccc3)n2[C@@H]2O[C@H](CO)[C@@H](O)[C@@H]2O)c1=O`: the “activity, negative = inhibition” value was 1.04% [at 11.4 µM].

On to `CCOc1ccc(C(=O)CCC(=O)O)cc1`, for which the “activity, negative = inhibition” value was 13.4%.

Take `Cc1[nH]n2c(=O)c3c(nc2c1-c1cccc2ccccc12)CCC3`: the AC50 was 5.62 µM (active).

Take `CCC(C)NS(=O)(=O)c1ccc(OCC(=O)NCC2CCCO2)cc1` (stereo not given): the “activity, negative = inhibition” value was -20%.

`C=CCn1c(SCC)nc2sc3c(c2c1=O)CCc1ccccc1-3`: the concentration at half-maximal activity (AC50) was 10 µM (active).

For the compound `Cc1cc(Cl)ccc1OCC(=O)NCc1ccncc1`, the AC50 was 0.794 µM (active).

Take `CCn1c(CC(C)C)n[nH]c1=S`: the “activity, negative = inhibition” value is -29.6%.

On to `NCCS`, for which the “activity, negative = inhibition” value was -13.1%.

`O=C(O)c1cc(-c2ccncc2)nc2ccccc12`: the “activity, negative = inhibition” value is -29.2% [at 11.4 µM].

Take `NS(=O)(=O)c1cc(C(=O)O)cc(N2CCCC2)c1Oc1ccccc1`: the activity, negative = inhibition is 2.98% [at 25.6 µM].

As for `CCc1nnc(NC(=O)CSc2ncnc3c2cnn3-c2ccc(OC)cc2)s1`, the “activity, negative = inhibition” value is 1.56%.

In the case of `Cc1ccccc1OCC(=O)Nc1sc(C(=O)Nc2cccc(C)c2C)c(C)c1C#N`, the “activity, negative = inhibition” value was -1.71%.

For the compound `CC(C)(C)c1ccc(C(=O)Nc2ccc(NC(=O)c3ccco3)cc2)cc1`, the concentration at half-maximal activity (AC50) is 8.91 µM (active).

With `COc1cccc(-c2cc(C(=O)N/N=C/c3ccc(OC)c(COC(C)=O)c3)c3ccccc3n2)c1`, the AC50 is 0.398 µM (active).

As for `O=C1c2cccnc2C(=O)N1Cc1ccc(F)cc1`, the “activity, negative = inhibition” value was 17%.

Consider `Cc1ccc(S(=O)(=O)N[C@H](CN)C(=O)O)cc1`, for which the activity, negative = inhibition is -0.685% [at 11.4 µM].

`COc1cccc(Cn2c(=O)c(CCc3ccccc3)nc3cnc(N4CCN(C)CC4)nc32)c1`: the AC50 was 25.1 µM (active).

For the compound `CCNc1ncc2nc(-c3cc(F)cc(F)c3)c(=O)n(-c3ccc(OC)cc3)c2n1`, the “activity, negative = inhibition” value is 13.1%.

Take `NC[C@H]1O[C@H](n2cnc3c(N)ncnc32)C[C@@H]1O`: the activity, negative = inhibition is 11.4% [at 11.4 µM].

Turning to `O=C(O)/C=C(/C(=O)O)[C@]12CCN3CC4=CCO[C@@H]5CC(=O)N[C@@H]1[C@H]5[C@H]4C[C@H]32`, the activity, negative = inhibition is -2.53% [at 11.4 µM].

For `Cc1nc(SCC(=O)c2ccc(Cl)s2)c2oc3ccccc3c2n1`, the AC50 was 0.447 µM (active).

For `CC(=O)NC1(c2cccc(F)c2)CCN(CC(=O)NC(C)C)CC1`, the AC50 result was “inactive”.

As to `Cc1ccc2nc(NC(=O)CSCC(=O)OCC(=O)c3ccc(Br)cc3)sc2c1`, the AC50 is 14.1 µM (active).

Turning to `O=C(/C=C/c1cccnc1)c1ccc(NC(=O)c2cccc(Br)c2)cc1`, the AC50 is 4.47 µM (active).

Source of the values: PubChem BioAssay AID1851 (National Center for Advancing Translational Sciences (NCATS), 2009).
